Values without a mark were called inactive. Activity calls are given as the source filed them. Cut-off read from the data, not from the text of the source: active = inhibition score above about 11; inactive = the rest.
experiment: S. cerevisiae short- and long-term growth effects – BY4741, OD595, 24 h, dose response (AID 489042); settings: flow cytometer event count, 7 d (AID 449753), stronger effect = higher value

| Structure (SMILES) | inhibition score |
| --- | --- |
| C[C@]12CCC3C(CC[C@H]4C[C@H](O)CC[C@]34C)C1C[C@@H](CCCCl)[C@@H]2O (stereo not given in full) | 0 |
| C#C[C@]1(O)[C@H](O)CC2C3CC[C@H]4C[C@@H](O)CC[C@]4(C)C3CC[C@@]21C (stereo not given in full) | 0 |
| Oc1cccc2nc3ccccc3nc12 | 0 |
| Nc1cc2nc3ccccc3nc2cc1N | 0 |
| Cn1c(=O)[nH]c2nncnc2c1=O | 0 |
| C[C@]12CCC3C(CC[C@H]4C[C@@H](O)CC[C@]34C)C1CC[C@@H]2OC(=O)[C@H](N)CCCCN (stereo not given in full) | 0 |
| OCC[n+]1c2ccccc2nc2ccc(N3CCOCC3)cc21 | 0 |
| CC(=O)O[C@H]1CCC2C3CC[C@H]4[C@@H](O)[C@H](O)CC[C@]4(C)C3CC[C@@]21C (stereo not given in full) | 0 |
| C[C@]12CCC3C(CC[C@H]4C[C@@H](O)CC[C@]34C)[C@H]1CC[C@H]2O (stereo not given in full) | 0 |
| C=C1C(O)[C@@H]2O[C@]3(CC[C@H](/C=C/C(C)[C@@H]4CC(C)=CC5(O[C@H](C[C@@](C)(O)C(=O)O)CCC5O)O4)O3)CC[C@H]2O[C@@H]1C(O)CC(C)[C@H]1OC2(CCCCO2)CCC1C (stereo not given in full) | 11 (active) |
| C[C@]12CCC3C(CC[C@H]4C[C@H](O)CC[C@]34C)C1CCC2=O (stereo not given in full) | 0 |
| O=c1[nH]c(O)c(C=Nc2ccc(F)c(Cl)c2)c(=O)[nH]1 | 0 |
| Cn1c(O)c(C(=Nc2ccc(F)cc2)c2ccccc2Cl)c(=O)n(C)c1=O | 0 |
| CNc1ccc2nc3ccccc3[n+](C)c2c1 | 0 |
| C[n+]1c2ccccc2nc2ccc(NCCO)cc21 | 0 |

Source: PubChem BioAssay AID489042 (NMMLSC, 2010)
